Laboratory results: article PMC5700166

Key:
Experiment in all cases: protein-binding microarray (PBM); PBM: ~300 nM protein, 6 mM HEPES pH 7.8, 80 mM KCl, 0.5 mM EDTA, 0.5 mM EGTA, 6% glycerol, 35 ng/ul poly-dIdC, 1% milk, 1 h, room temperature; Ap Aiptasia and Nv Nematostella (sea anemones) / Co Capsaspora / Aq Amphimedon (sponge) / Dm Drosophila / Hu human; RHD is the Rel homology domain; high values mean tight binding
Conditions in all cases: dsDNA, one strand shown
GST-Ap-NF-kB RHD = molecular target: T1, GST-Ap-NF-kB RHD (Exaiptasia pallida (Aiptasia), UniProt A0A913YAJ5 2-422)
T1 sequence: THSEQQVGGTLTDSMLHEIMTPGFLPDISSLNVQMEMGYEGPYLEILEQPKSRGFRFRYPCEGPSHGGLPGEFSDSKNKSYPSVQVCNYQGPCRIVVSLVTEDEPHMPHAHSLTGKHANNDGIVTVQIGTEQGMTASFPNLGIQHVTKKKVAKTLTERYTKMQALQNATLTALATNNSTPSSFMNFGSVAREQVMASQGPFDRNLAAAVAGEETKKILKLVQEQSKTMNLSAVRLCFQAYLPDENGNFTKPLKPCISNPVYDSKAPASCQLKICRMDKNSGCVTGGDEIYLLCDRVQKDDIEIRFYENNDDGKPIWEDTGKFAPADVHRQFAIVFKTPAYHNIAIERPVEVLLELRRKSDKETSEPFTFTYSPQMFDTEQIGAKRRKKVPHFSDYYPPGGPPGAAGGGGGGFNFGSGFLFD

[1] = molecular target: T2, GST-Nv-NF-kB (Cys allele) (Nematostella vectensis, UniProt E5G601 2-411)
T2 sequence: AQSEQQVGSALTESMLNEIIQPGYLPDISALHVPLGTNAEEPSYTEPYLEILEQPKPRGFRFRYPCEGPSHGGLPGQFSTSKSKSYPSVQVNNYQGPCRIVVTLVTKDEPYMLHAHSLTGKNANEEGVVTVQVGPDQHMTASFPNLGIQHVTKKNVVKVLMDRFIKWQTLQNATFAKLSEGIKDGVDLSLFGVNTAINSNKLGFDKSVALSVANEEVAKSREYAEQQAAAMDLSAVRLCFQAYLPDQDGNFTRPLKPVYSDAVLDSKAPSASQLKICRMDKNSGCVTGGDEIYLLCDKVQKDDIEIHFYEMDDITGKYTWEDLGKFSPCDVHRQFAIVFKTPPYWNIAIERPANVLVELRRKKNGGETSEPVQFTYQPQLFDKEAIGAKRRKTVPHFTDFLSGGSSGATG

GST-Co-NF-kB = molecular target: T3, GST-Co-NF-kB (Capsaspora owczarzaki, UniProt F1ARL5 200-546)
T3 sequence: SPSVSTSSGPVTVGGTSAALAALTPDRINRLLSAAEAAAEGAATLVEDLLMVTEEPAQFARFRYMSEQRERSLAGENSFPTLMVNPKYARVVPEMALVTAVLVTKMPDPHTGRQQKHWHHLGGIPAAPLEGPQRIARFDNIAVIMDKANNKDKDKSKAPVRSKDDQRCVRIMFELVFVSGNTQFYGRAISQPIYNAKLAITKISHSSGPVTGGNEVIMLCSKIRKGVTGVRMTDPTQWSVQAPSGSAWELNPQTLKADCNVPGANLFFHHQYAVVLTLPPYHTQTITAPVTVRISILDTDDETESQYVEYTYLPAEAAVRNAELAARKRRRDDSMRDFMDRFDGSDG

GST-Dm-Relish = molecular target: T4, GST-Dm-Relish (Drosophila melanogaster, UniProt Q94527 99-473)
T4 sequence: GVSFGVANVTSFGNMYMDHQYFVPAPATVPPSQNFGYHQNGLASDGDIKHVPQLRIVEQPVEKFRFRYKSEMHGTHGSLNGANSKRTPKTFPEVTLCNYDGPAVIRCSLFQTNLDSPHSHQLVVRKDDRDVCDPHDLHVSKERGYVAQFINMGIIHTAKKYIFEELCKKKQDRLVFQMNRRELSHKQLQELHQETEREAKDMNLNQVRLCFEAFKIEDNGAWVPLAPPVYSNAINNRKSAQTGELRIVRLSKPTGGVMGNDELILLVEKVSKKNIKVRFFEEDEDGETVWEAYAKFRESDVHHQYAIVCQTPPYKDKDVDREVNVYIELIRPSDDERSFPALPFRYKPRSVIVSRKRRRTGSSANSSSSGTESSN

GST-Aq-NF-kB = molecular target: T5, GST-Aq-NF-kB (Amphimedon queenslandica, UniProt A9Y5G7 2-389)
T5 sequence: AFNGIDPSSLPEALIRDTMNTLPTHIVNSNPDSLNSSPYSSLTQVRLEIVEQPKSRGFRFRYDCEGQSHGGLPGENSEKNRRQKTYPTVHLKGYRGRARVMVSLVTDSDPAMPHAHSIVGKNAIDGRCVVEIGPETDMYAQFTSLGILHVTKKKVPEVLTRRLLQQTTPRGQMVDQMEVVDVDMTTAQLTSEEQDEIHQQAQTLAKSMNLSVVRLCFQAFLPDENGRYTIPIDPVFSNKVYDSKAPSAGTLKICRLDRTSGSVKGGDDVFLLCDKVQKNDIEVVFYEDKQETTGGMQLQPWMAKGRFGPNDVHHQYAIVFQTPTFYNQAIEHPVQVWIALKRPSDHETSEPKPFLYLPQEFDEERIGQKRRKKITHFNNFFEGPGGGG

Sequence	binding signal (GST-Ap-NF-kB RHD) [z-score]	binding signal [1] [z-score]	binding signal (GST-Co-NF-kB) [z-score]	binding signal (GST-Dm-Relish) [z-score]	binding signal (GST-Aq-NF-kB) [z-score]
CCGATTAACATCAAACAACCCCCTGATGTTAATCGGGTCTTGATTCGCTTGACGCTGCTG	5.66	4.5	2.66	5.24	5.17
CCGATTAACATCAGGGGGAGAGATGATGTTAATCGGGTCTTGATTCGCTTGACGCTGCTG	3.84	3.66	5.69	1.45	3.54
CCGATTAACATCACCAAATTCCCTGATGTTAATCGGGTCTTGATTCGCTTGACGCTGCTG	4.1	4.67	3.82	4.02	4.03
CCGATTAACATCAATACACCCCCTGATGTTAATCGGGTCTTGATTCGCTTGACGCTGCTG	3.75	2.95	4.19	3.33	3.5
CCGATTAACATCAGGGGGTCTACTGATGTTAATCGGGTCTTGATTCGCTTGACGCTGCTG	4.22	2.44	1.58	7.11	4.4
CCGATTAACATCAGGATATTCCCTGATGTTAATCGGGTCTTGATTCGCTTGACGCTGCTG	4.67	5.16	3.51	3.37	6.63
CCGATTAACATCAGGGGCGCCCCTGATGTTAATCGGGTCTTGATTCGCTTGACGCTGCTG	7.03	5.37	3	6.07	8.59
CCGATTAACATCAGGGGGTAGGATGATGTTAATCGGGTCTTGATTCGCTTGACGCTGCTG	4.15	2.75	3.64	1.35	2.89
CCGATTAACATCACACCACCCCCTGATGTTAATCGGGTCTTGATTCGCTTGACGCTGCTG	3.79	2.72	2.88	2.4	3.3
CCGATTAACATCAGGCTTCCCCCTGATGTTAATCGGGTCTTGATTCGCTTGACGCTGCTG	5.74	5.65	6.8	6.44	5.57
CCGATTAACATCAATTACCCCCCTGATGTTAATCGGGTCTTGATTCGCTTGACGCTGCTG	5.96	4.69	6.96	4.49	5.14
CCGATTAACATCAAGGTTTTCCCTGATGTTAATCGGGTCTTGATTCGCTTGACGCTGCTG	4.36	5.34	4.71	5.1	5.65
CCGATTAACATCAGGGGAAGGGATGATGTTAATCGGGTCTTGATTCGCTTGACGCTGCTG	4.77	4.77	3.96	1.68	3.89
CCGATTAACATCAGGAAATCCCATGATGTTAATCGGGTCTTGATTCGCTTGACGCTGCTG	4.15	3.68	1.17	8.1	5.09
